Results on 40 compounds are retold here after PubChem BioAssay (Tox21).

Inconclusive results are not listed. Where a call stands in place of a potency, no number is given. Values without a mark were called inactive. Activity calls are given as the source filed them. The call rests on the fitted dose curve; in most records, active means well fitted activation curve with a large enough effect in the signal ratio in the repeat runs (not every such curve was filed as active); inconclusive means weak or mixed curves, or effect the other way; inactive means flat fitted curve, though single readings scatter; the % refers to the signal ratio.
Potency means the concentration at half of the fitted maximal effect.

A short description of this test: qHTS assay to identify small molecule agonists of the endoplasmic reticulum stress response signaling pathway (AID 1159516). The conditions noted are these: ESRE-bla HeLa, ER stress beta-lactamase reporter, 5 h; series mostly up to 61 µM. The source says:
National Center for Advancing Translational Sciences [NCATS]
NIH Chemical Genomics Center [NCGC]
U.S. Environmental Protection Agency [EPA]
National Institutes of Environmental Health Sciences [NIEHS]
National Toxicology Program [NTP]
U.S. Food and Drug Administration [FDA]
Endoplasmic Reticulum (ER) plays an important role in cellular signaling, protein folding/maturation, stress response, lipid biosynthesis, calcium storage and release etc. Under stress conditions, proteins in ER misfold or unfold, and leading to the expression of ER stress responsive genes. ER stress has been associated with a variety of pathophysiological conditions such as cancer, inflammation, neurodegenerative diseases, diabetes, ischemic heart disease etc. To identify the compounds that induce ER stress response, an ER stress reporter cell line, CellSensor ESRE-bla HeLa (Life Technologies, Carlsbad, CA) containing a beta-lactamase reporter gene under control of the Endoplasmic reticulum Stress Response Element (ESRE) was used to screen Tox21 10K compound library.
Tox21 Assay Protocol Summary:
ESRE-bla HeLa cells were dispensed at 1,500 cells/6 uL of assay medium per well into black wall/clear-bottom 1536-well plates using a Multidrop Combi (ThermoFisher Scientific, Waltham, MA) dispenser. After the assay plates were incubated at 37 C and 5% CO2 for an overnight, 23 nL of compounds dissolved in DMSO, positive controls or DMSO only was transferred to the assay plate by a Pintool station (Kalypsys, San Diego, CA). The assay plates were incubated at 37 C and 5% CO2 for 5 hr. One uL of LiveBLAzer B/G FRET substrate (Life Technologies) was added using a Flying Reagent Dispenser (Aurora Discovery, San Diego, CA) and the plates were incubated at room temperature for 2 hr. Fluorescence intensity (405 nm excitation, 460 nm and 530 nm emissions) was measured using an Envision plate reader (PerkinElmer, Shelton, CT).
Regarding `CCCCn1cc[n+](C)c1.[Cl][Fe-]([Cl])([Cl])[Cl]`, the Potency result is “inactive”.

Turning to `ClC1=C(Cl)[C@]2(Cl)[C@@H]3[C@H]4C[C@H]([C@@H]5O[C@H]45)[C@@H]3[C@@]1(Cl)C2(Cl)Cl`, the Potency result was “inactive”.

`COP(=O)(OC)O/C(=C\Cl)c1cc(Cl)c(Cl)cc1Cl`: the Potency entry was “inactive”.

For the compound `Oc1ccc(Cl)c(Cl)c1`, the Potency result was “inactive”.

`CNC(=O)Oc1cc(C)cc(C(C)C)c1`: the Potency entry was “inactive”.

As for `CC(Cc1ccc2c(c1)OCO2)NO` (stereo not given), the Potency entry was “inactive”.

For the compound `Clc1ccc(C(Cl)(Cl)Cl)cc1Cl`, the Potency entry is “inactive”.

In the case of `CCC1(CC)C(=O)N=C(O)NC1=O`, the Potency result is “inactive”.

Take `COc1ccc2c3c1O[C@H]1[C@H](O)CC[C@H]4[C@@H](C2)N(C)CC[C@@]341`: the Potency result was “inactive”.

In the case of `CCCCC/C=C\C/C=C\C/C=C\C/C=C\CCCC(=O)NCC(=O)O`, the Potency entry is “inactive”.

In the case of `[O]=[Cr][O][Cr]=[O]`, the Potency result is “inactive”.

On to `CNC(=O)/C=C(\C)OP(=O)(OC)OC`, for which the Potency entry was “inactive”.

`CCC(C)c1cccc(C(C)CC)c1O` (stereo not given): the Potency result is “inactive”.

Turning to `Clc1c(Cl)c(Cl)c(Cl)c(Cl)c1Cl`, the activation was -1.07% [at 6.95 µM].

On to `CC1(C)C(C=C(Cl)Cl)C1C(=O)OC(C#N)c1ccc(F)c(Oc2ccccc2)c1` (stereo not given), for which the Potency entry is “inactive”.

Turning to `CC(C)(C)c1ccc(OP(=O)(Oc2ccccc2)Oc2ccccc2)cc1`, the Potency entry was “inactive”.

In the case of `C#CCC1=C(C)C(OC(=O)C2C(C=C(C)C)C2(C)C)CC1=O` (stereo not given), the Potency result is “inactive”.

As to `Nc1c(Cl)c(Cl)c(Cl)c(Cl)c1Cl`, the Potency entry was “inactive”.

In the case of `CNC(=O)CSP(=O)(OC)OC`, the Potency result was “inactive”.

Consider `O=C(N[C@@H]1N=C(c2ccccc2F)c2cccc3c2N(CC3)C1=O)c1cc2ccccc2[nH]1`, for which the Potency entry was “inactive”.

As for `O=C(Nc1ccc(F)cc1F)c1cccnc1Oc1cccc(C(F)(F)F)c1`, the Potency entry was “inactive”.

As to `COC(=O)c1ccccc1S(=O)(=O)NC(=O)Nc1nc(C)nc(OC)n1`, the Potency result was “inactive”.

With `C=Cc1cccc(CCl)c1`, the Potency entry was “inactive”.

Regarding `Nc1ccc(Cl)cc1C(=O)c1ccccc1F`, the Potency result was “inactive”.

Turning to `O.O.O.O=C([O-])[C@H]([O-])[C@@H]([O-])C(=O)[O-].O=C([O-])[C@H]([O-])[C@@H]([O-])C(=O)[O-].[K+].[K+].[Sb+3].[Sb+3]`, the Potency entry was “inactive”.

Turning to `CCCCCCCc1ccc(O)cc1`, the Potency entry was “inactive”.

Take `CO/N=C(/C1=NOCCO1)c1ccccc1Oc1ncnc(Oc2ccccc2Cl)c1F`: the Potency entry is “inactive”.

Take `Cc1ccccc1OP(=O)(Oc1ccccc1C)Oc1ccccc1C`: the Potency entry was “inactive”.

Regarding `COc1ccc2[nH]cc(CCN(C(C)C)C(C)C)c2c1`, the Potency result is “inactive”.

With `Oc1ccc2[nH]cc(CCCCN3CC=C(c4ccccc4)CC3)c2c1`, the Potency was 4.25 µM (active).

As to `COP(=S)(NC(C)C)Oc1ccc(C)cc1[N+](=O)[O-]` (stereo not given), the Potency result was “inactive”.

Take `CC(=O)[O-].CC(=O)[O-].CC(=O)[O-].[Sb+3]`: the activation was 3.53% [at 6.95 µM].

For the compound `NC(=O)C(Cl)Cl`, the Potency result was “inactive”.

Take `Nc1nc(N)nc(Cl)n1`: the Potency entry was “inactive”.

In the case of `O=[N+]([O-])c1ccc(Cl)c(Cl)c1Cl`, the Potency result was “inactive”.

As to `O=[N+]([O-])[O-].[Tl+]`, the Potency result is “inactive”.

With `CC1=C2C[C@H]3[C@@H](CC=C4C[C@@H](O)CC[C@@]43C)[C@@H]2CC[C@]12O[C@@H]1C[C@H](C)CN[C@H]1[C@H]2C`, the Potency result was “inactive”.

Turning to `COc1c2c(cc3c1OCO3)CCN(C)C2`, the Potency result was “inactive”.

Regarding `Oc1ccc([C@H]2CNCc3c2ccc(O)c3O)cc1O`, the Potency result is “inactive”.

With `CN1[C@@H]2CC[C@H]1CC(O)C2` (stereo not given in full), the Potency result was “inactive”.
